# “And” between values parts separate entries of the source, which are not always exact repeats. Identical values can stand only once. Inconclusive results are not listed. Entries that show only a call come without a potency. A structure can be active in one record and inactive in another. The source made the active and inactive calls. Unless noted, calls come from the whole dose curve; as a rule, active = well fitted curve in the direction sought with a large enough effect in the repeat runs; inconclusive = weak or mixed curves; inactive = no such curve, though single readings can be large; an effect the other way counts as inactive or inconclusive.
# Key:
# [1] = qHTS assay to identify small molecule agonists of the peroxisome proliferator-activated receptor delta (PPARd) signaling pathway - cell viability counter screen (AID 743211); note: nearly all actives have a fitted effect of over 55% in size
# In short: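 In the same wells used for beta-lactamase reporter measurement, cytotoxicity is scored by CellTiter-Glo. HEK293H PPARd-bla cells receive compound for 17 h at 37C following a 5 h settling period.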
# [2] = molecular target: Peroxisome proliferator-activated receptor delta (Homo sapiens) (UniProt Q03181); assay: qHTS assay to identify small molecule agonists of the peroxisome proliferator-activated receptor delta (PPARd) signaling pathway (AID 743212; calls by dose curve)
# In short: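 HEK293H UAS-bla reporter cells, human PPARd system; compounds delivered in DMSO after 5 h plating, then at 37 C. Beta-lactamase FRET read, 2 h RT substrate step.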
# [3] = qHTS assay to identify small molecule antagonists of the peroxisome proliferator-activated receptor delta (PPARd) signaling pathway - cell viability counter screen (AID 743213); note: nearly all actives have a fitted effect of over 50% in size
# In short: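 Luminescence from CellTiter-Glo, added after the bla read and incubated 30 min at room temperature, gives viability of HEK293H PPARd-bla cells exposed to compounds for 17 h at 37 C with 300 nM L165041.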
# [4] = molecular target: Peroxisome proliferator-activated receptor delta (Homo sapiens) (UniProt Q03181); assay: qHTS assay to identify small molecule antagonists of the peroxisome proliferator-activated receptor delta (PPARd) signaling pathway (AID 743215; active = well fitted inhibition curve with a large enough effect in the signal ratio in the repeat runs, not every such curve was filed as active; the % refers to the signal ratio;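 note: cells stimulated with agonist L165041 at 300 nM final during compound exposure; series mostly up to about 62 µM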)
# In short: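 With L165041 present at 300 nM final, compounds were incubated 17 h at 37 C on PPARd UAS-bla HEK293H cells. A FRET-based beta-lactamase substrate was then applied for 2 h at room temperature and fluorescence intensity recorded.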
# [5] = qHTS assay to identify small molecule agonists of the farnesoid-X-receptor (FXR) signaling pathway - cell viability counter screen (AID 743218); note: nearly all actives have a fitted effect of over 45% in size
# In short: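 After 16 h at 37 C with test compounds, FXR-bla HEK 293T cells were given LiveBLAzer B/G substrate for 2 h at RT and then CellTiter-Glo; luminescence was taken after 30 min.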
# [6] = qHTS assay to identify small molecule antagonists of the farnesoid-X-receptor (FXR) signaling pathway - cell viability counter screen (AID 743221; active = well fitted cell-killing curve with a large enough effect in the repeat runs, not every such curve was filed as active; note: nearly all actives have a fitted effect of over 50% in size)
# In short: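 Here viability was scored by luminescence after CellTiter-Glo addition to wells already read for beta-lactamase. Prior treatment: compound plus CDCA (50 uM final), 16 h, 37 C, HEK 293T FXR-bla cells.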
# [7] = molecular target: Vitamin D3 receptor (Homo sapiens) (UniProt P11473); assay: qHTS assay to identify small molecule agonists of the vitamin D receptor (VDR) signaling pathway (AID 743222; calls by dose curve)
# In short: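 VDR-bla cells were seeded, left 4 h, treated with compounds in DMSO for 16 h, incubated 2 h at RT with B/G FRET substrate, and read for fluorescence.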
# [8] = molecular target: Vitamin D3 receptor (Homo sapiens) (UniProt P11473); assay: qHTS assay to identify small molecule antagonists of the vitamin D receptor (VDR) signaling pathway (AID 743223; active = well fitted inhibition curve with a large enough effect in the signal ratio in the repeat runs, not every such curve was filed as active; the % refers to the signal ratio)
# In short: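 Inhibition of agonist-driven VDR signalling is scored in VDR-bla cells: 3 nM final 1alpha,25-dihydroxyvitamin D3 plus compound, 16 h at 37C, then beta-lactamase detection by FRET substrate fluorescence after 2 h.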
# [9] = qHTS assay to identify small molecule agonists of the vitamin D receptor (VDR) signaling pathway - cell viability counter screen (AID 743224); note: nearly all actives have a fitted effect of over 50% in size; note: potency is the fitted concentration of half-maximal effect
# In short: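 Here cell health was gauged by luminescent ATP detection (CellTiter-Glo, 30 min RT) in VDR-bla cells that had been incubated with test compounds for 16 h at 37C and 5% CO2.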
# [10] = qHTS assay to identify small molecule antagonists of the vitamin D receptor (VDR) signaling pathway - cell viability counter screen (AID 743225); note: nearly all actives have a fitted effect of over 50% in size
# In short: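 Compounds were pinned onto VDR-bla HEK 293T cells together with 1-alpha,25-dihydroxyvitamin D3 at 3 nM final. After 16 h at 37C and 5% CO2 plus the reporter readout, cell viability was measured by CellTiter-Glo luminescence (30 min, room temperature).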
# [11] = qHTS assay to identify small molecule agonists of the NFkB signaling pathway (AID 1159509; active = well fitted curve in the direction sought with a large enough effect in the signal ratio in the repeat runs, not every such curve was filed as active; the % refers to the signal ratio; note: series mostly up to about 61 µM)
# In short: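 NFkB-bla ME-180 cells with a beta-lactamase reporter under an NF-kB response element were plated overnight, treated with compounds in DMSO for 5 hr at 37 C, then loaded with FRET substrate for 1.5 hr at room temperature.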
# [12] = qHTS assay to identify small molecule agonists of the NFkB signaling pathway - cell viability counter screen (AID 1159515; calls by dose curve; note: series mostly up to about 61 µM; nearly all actives have a fitted effect of over 55% in size)
# In short: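 5 hr compound treatment of NFkB-bla ME-180 cells (2,000/well, seeded overnight beforehand), followed by reporter substrate for 1.5 hr. CellTiter-Glo added afterward; luminescence after 30 min RT.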
# [13] = qHTS assay to identify small molecule agonists of the endoplasmic reticulum stress response signaling pathway (AID 1159516; active = well fitted activation curve with a large enough effect in the signal ratio in the repeat runs, not every such curve was filed as active; the % refers to the signal ratio)
# In short: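 Reporter HeLa cells (ESRE-beta-lactamase) underwent 5 hr compound incubation at 37 C and 5% CO2 in quantitative HTS format. Detection followed 2 hr of FRET substrate loading at room temperature.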
# [14] = qHTS assay to identify small molecule agonists of the endoplasmic reticulum stress response signaling pathway - cell viability counter screen (AID 1159517; calls by dose curve)
# In short: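 Cells, HeLa ESRE-bla; density, 1,500/well; dosing, 5 hr at 37 C, 5% CO2; readout, CellTiter-Glo luminescence after 30 min RT.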
# [15] = qHTS assay to identify small molecule antagonists of the retinoid-related orphan receptor gamma (ROR-gamma) signaling pathway - cell viability counter screen (AID 1159520); note: nearly all actives have a fitted effect of over 50% in size
# In short: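 Cytotoxicity was read from cellular ATP (CellTiter-Glo luminescence) after 16 hr at 37 C with 1 uM doxycycline induction. The inducer was added 2 hr after compound transfer to Tet-on ROR gamma CHO cells.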
# [16] = molecular target: Nuclear receptor ROR-gamma (Homo sapiens) (UniProt P51449); assay: qHTS assay to identify small molecule antagonists of the retinoid-related orphan receptor gamma (ROR-gamma) signaling pathway (AID 1159521; note: nearly all actives have a fitted effect of over 50% in size; note: potency is the fitted concentration of half-maximal effect)
# In short: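 Test compounds were applied to Tet-on RORγ CHO cells 2 h ahead of doxycycline hyclate (1 uM final). Luciferase reporter activity was quantified by luminescence after 16 h at 37 C and 5% CO2.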
# [17] = qHTS assay to identify small molecule agonists of the AP-1 signaling pathway - cell viability counter screen (AID 1159525; calls by dose curve; note: nearly all actives have a fitted effect of over 55% in size)
# In short: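 Luminescent ATP readout (Cell Titer Glo, 30 min RT), normalised to DMSO and tetra n-octyl ammonium bromide controls. Cells were ME-180 AP-1-bla in 0.5% dialyzed FBS Opti-MEM, with a 5 h, 37 °C compound exposure.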
# [18] = qHTS assay to identify small molecule agonists of the AP-1 signaling pathway (AID 1159526; calls by dose curve)
# [19] = molecular target: Bile acid receptor (Homo sapiens) (UniProt Q96RI1); assay: qHTS assay to identify small molecule antagonists of the farnesoid-X-receptor (FXR) signaling pathway (AID 743217; active = well fitted inhibition curve with a large enough effect in the signal ratio in the repeat runs, not every such curve was filed as active; the % refers to the signal ratio; note: potency is the fitted concentration of half-maximal effect)
# In short: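 In this cell-based antagonist screen, inhibition of CDCA-driven (50 uM final) UAS-beta-lactamase expression in HEK 293T cells was measured by FRET fluorescence following 16 h compound exposure at 37 °C.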
# [20] = molecular target: Bile acid receptor (Homo sapiens) (UniProt Q96RI1); assay: qHTS assay to identify small molecule agonists of the farnesoid-X-receptor (FXR) signaling pathway (AID 743220; active = well fitted activation curve with a large enough effect in the signal ratio in the repeat runs, not every such curve was filed as active; the % refers to the signal ratio)
# In short: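 Beta-lactamase reporter under UAS control in GeneBLAzer FXR HEK 293T cells (5000/well) measured with LiveBLAzer FRET substrate after 2 h at room temperature. Compound exposure lasted 16 h at 37C.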
# Bile acid receptor (Homo sapiens), sequence (Q96RI1 whole entry, looked up): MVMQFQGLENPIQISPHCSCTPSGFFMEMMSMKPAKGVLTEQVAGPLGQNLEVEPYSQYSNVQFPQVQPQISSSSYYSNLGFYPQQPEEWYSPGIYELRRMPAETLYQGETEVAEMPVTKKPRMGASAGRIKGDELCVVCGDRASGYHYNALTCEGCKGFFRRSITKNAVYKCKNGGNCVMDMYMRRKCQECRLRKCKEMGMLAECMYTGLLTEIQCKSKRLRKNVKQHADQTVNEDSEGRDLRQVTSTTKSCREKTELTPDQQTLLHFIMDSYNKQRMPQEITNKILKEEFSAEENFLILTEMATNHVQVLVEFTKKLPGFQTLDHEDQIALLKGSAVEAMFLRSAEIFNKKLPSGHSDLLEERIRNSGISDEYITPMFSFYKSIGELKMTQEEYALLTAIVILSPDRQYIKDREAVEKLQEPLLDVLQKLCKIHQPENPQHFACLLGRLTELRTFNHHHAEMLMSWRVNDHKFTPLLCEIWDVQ
# Peroxisome proliferator-activated receptor delta (Homo sapiens), sequence (Q03181 whole entry, looked up): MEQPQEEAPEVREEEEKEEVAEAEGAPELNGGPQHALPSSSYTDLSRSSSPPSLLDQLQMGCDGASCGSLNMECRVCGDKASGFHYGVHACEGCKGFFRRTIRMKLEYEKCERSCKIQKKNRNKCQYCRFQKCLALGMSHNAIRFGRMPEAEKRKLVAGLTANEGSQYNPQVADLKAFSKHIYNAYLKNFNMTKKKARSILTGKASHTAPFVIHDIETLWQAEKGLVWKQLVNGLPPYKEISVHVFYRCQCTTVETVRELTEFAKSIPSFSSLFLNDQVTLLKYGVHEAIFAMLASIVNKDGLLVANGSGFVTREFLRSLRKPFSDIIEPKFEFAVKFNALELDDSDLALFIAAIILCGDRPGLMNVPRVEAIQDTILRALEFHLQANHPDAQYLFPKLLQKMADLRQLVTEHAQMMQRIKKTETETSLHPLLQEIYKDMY
# Vitamin D3 receptor (Homo sapiens), sequence (P11473 whole entry, looked up): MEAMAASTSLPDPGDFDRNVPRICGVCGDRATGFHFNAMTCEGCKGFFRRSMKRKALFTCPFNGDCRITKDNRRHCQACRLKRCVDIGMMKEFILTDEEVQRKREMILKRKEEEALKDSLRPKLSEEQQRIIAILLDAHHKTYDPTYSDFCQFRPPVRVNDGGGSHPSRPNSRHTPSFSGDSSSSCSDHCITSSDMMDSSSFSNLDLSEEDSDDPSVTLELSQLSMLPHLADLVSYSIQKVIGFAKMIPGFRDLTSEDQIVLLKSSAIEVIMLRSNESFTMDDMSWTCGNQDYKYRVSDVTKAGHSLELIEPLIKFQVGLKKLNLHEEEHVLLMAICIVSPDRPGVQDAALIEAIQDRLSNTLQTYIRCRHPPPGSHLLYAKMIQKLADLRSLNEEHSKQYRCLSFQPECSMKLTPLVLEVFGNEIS
Structure (SMILES),Potency [1],outcome [2],Potency [3],outcome [4],Potency [5],outcome [6],outcome [7],Potency [8],Potency [9],outcome [10],outcome [11],outcome [12],outcome [13],Potency [14],outcome [15],Potency [16],outcome [17],Potency [18],Potency [19],outcome [20]
C#C[C@]1(O)CC[C@H]2[C@@H]3CCC4=CC(=O)CC[C@@H]4[C@H]3CC[C@@]21CC,inactive,inactive,inactive,inactive,inactive,inactive,inactive,inactive,inactive,inactive,inactive,inactive,inactive,inactive,inactive,48.6 µM (active) and inactive,inactive,inactive,–,–
COC1=CC(=O)C[C@@H](C)[C@]12Oc1c(Cl)c(OC)cc(OC)c1C2=O,inactive,inactive,inactive,–,inactive,inactive,inactive,–,inactive,inactive,inactive,inactive,inactive,inactive,inactive,8.56 µM (active) and 19.3 µM (active) and inactive,inactive,inactive,inactive,inactive
CC(C)Cc1ccc(C(C)C(=O)O)cc1 (centres undefined),inactive,inactive,inactive,inactive,inactive,inactive,–,–,–,–,inactive,inactive,inactive,inactive,inactive,inactive,inactive,inactive,–,–
CC1=NN(c2ccccc2)C(=O)C1,inactive,inactive,inactive,inactive,–,inactive,–,–,inactive,inactive,inactive,inactive,inactive,inactive,inactive,inactive,inactive,inactive,inactive,inactive
C=CCOC(=O)CC(C)C,inactive,inactive,inactive,inactive,inactive,inactive,inactive,inactive,inactive,inactive,inactive,inactive,inactive,inactive,inactive,inactive,inactive,inactive,inactive,inactive
CCCCCCCCOc1ccc(C(=O)c2ccccc2)c(O)c1,inactive,inactive,inactive,inactive,–,inactive,inactive,inactive,inactive and 49 µM (active),inactive,inactive,inactive,inactive,inactive,inactive,inactive,inactive,inactive,inactive,inactive
O=c1c(-c2ccc(O)cc2)coc2cc(O)cc(O)c12,inactive,inactive,inactive,–,–,inactive,inactive,inactive,inactive,inactive,inactive,inactive,inactive,inactive,inactive,inactive,inactive,inactive,38.9 µM (active) and 26.6 µM (active),inactive
CCOC(=O)C(C)(C)Oc1ccc(Cl)cc1,inactive,inactive,inactive,inactive,inactive,inactive,inactive,inactive,inactive,inactive,inactive,inactive,inactive,inactive,inactive,inactive,inactive,inactive,inactive,inactive
NC(N)=NC(N)=NCCc1ccccc1,inactive,–,inactive,inactive,inactive,inactive,–,–,inactive,inactive,inactive,inactive,inactive,inactive,inactive,30.6 µM (active),inactive,inactive,–,–
CN/C(=C\[N+](=O)[O-])NCCSCc1ccc(CN(C)C)o1,inactive,inactive,inactive,inactive,inactive,inactive,inactive,inactive,inactive,inactive,inactive,inactive,inactive,inactive,inactive,inactive,inactive,inactive,–,–
Cc1cccc(C)c1O,inactive,inactive,inactive,inactive,inactive,inactive,inactive,inactive,inactive,inactive,inactive,inactive,inactive,inactive,inactive,inactive,inactive,inactive,–,–
COC(=O)C1CCC(C(=O)OC)CC1 (centres undefined),inactive,–,inactive,inactive,–,inactive,inactive,inactive,inactive,inactive,inactive,inactive,inactive,inactive,inactive,inactive,inactive,inactive,inactive,inactive
NC(=O)c1ccc([N+](=O)[O-])cc1Cl,inactive,inactive,inactive,inactive,inactive,inactive,inactive,inactive,inactive,inactive,inactive,inactive,inactive,inactive,inactive,inactive,inactive,inactive,inactive,inactive
CCCCOCCOCCSC#N,inactive,inactive,inactive,inactive,–,inactive,inactive,inactive,inactive,inactive,inactive,inactive,inactive,inactive,inactive,inactive,inactive,inactive,–,–
O=C(O)Cc1cccc2ccccc12,inactive,–,inactive,inactive,inactive,inactive,inactive,inactive,inactive,inactive,inactive,inactive,inactive,inactive,inactive,inactive,inactive,inactive,inactive,inactive
Cc1cnc(NC(=O)C2=C(O)c3ccccc3S(=O)(=O)N2C)s1,inactive,–,inactive,inactive,inactive,inactive,–,–,–,–,inactive,inactive,inactive,inactive,inactive,inactive,inactive,inactive,inactive,inactive

# Reference: PubChem BioAssay (Tox21)
